The record followed here is PubChem BioAssay (NCI).

Each structure is given as a SMILES string. Compounds without any hit were thinned out: in the full panel of roughly 83,000, 20% have a hit.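 48-hour exposure, single concentration, 96-well plates; percent growth endpoint where 0 means no net growth. Active: below 10.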 Unmarked numbers belong to inactive results. Active and inactive are the calls of the source.

Common to all, as to test: NCI-60 one-dose screen, 48 h (100 = growth as untreated, 0 = no growth, -100 = all killed)
Holding throughout (conditions): 10 µM unless noted

Assay [1] concerns T-47D breast.
Assay [2] deals with BT-549 breast.
Assay [3] has as its system MDA-MB-435 melanoma.
The test system of assay [4] is SW-620 colon.
Assay [5] relates to MCF7 breast.
For assay [6], the system named is HCT-116 colon.
For assay [7], the system named is HCC-2998 colon.
For assay [8], the system named is KM12 colon.

Turning to `Clc1ccc2c(c1)-c1ccccc1C1=NCCN12`, the growth in assay [1] is 29.6%; in assay [2], 71.5%; in assay [3], 29.4%; in assay [4], 22.5%; in assay [5] it was 10.6%; in assay [6] it was 21%. Moreover, the growth in assay [7] was 40.7%; in assay [8], 33.3%.

`CC(=O)c1c(O)c(C)c(O)c2c1OC1=CC(=O)/C(=C(/C)N)C(=O)C12C` (stereo not given): the growth in assay [1] is 74.9%; in assay [2], 89.3%; in assay [3] it was 103%; in assay [4], 99.4%; in assay [5] it was 85.4%; in assay [6], 63.4%. Further, the figures for the growth in assay [7] and in assay [8] were 103% and 88%, respectively.

In the case of `Nc1cc2nc3ccccc3oc-2cc1=O`, the growth was 69.9% in assay [1]; -47.1% (active) in assay [2]; -88% (active) in assay [3]; 11.6% in assay [4]; 9.47% (active) in assay [5]; 45.1% in assay [6]. The results for the growth in assay [7] and in assay [8] were 79.4% and 32.4%, respectively.

For the molecule `COc1ccc(-c2cnc3ccnn3c2-c2cc(OC)c(OC)c(OC)c2)cc1`, the growth in assay [1] is 22.2%; in assay [2], 66.7%; in assay [3], -38.5% (active); in assay [4], 16.1%; in assay [5] it was 25.4%; in assay [6] it was 27.5%. Also, the growth in assay [7] was 80.8%; in assay [8], 16.1%.

As to `COc1cc2nccc(Oc3ccc(NC(=O)C4(C(=O)Nc5ccc(F)cc5)CC4)cc3)c2cc1Oc1ccc(N)cn1`, the growth in assay [1] is 5.99% (active); in assay [2] it was 61.9%; in assay [3], 3.34% (active); in assay [4], 36.8%; in assay [5] it was 9.52% (active); in assay [6], 40.7%. For the same molecule, the growth in assay [7] is 72%; in assay [8] it was 3.7% (active).

Turning to `CC(C)N1CCN(c2ccncc2S(=O)(=O)N2CCN(C)CC2)CC1`, the growth is 96.2% in assay [1]; 107% in assay [2]; 101% in assay [3]; 105% in assay [4]; 94.1% in assay [5]; 100% in assay [6]. Further, the growth is 106% in assay [7] and 99.1% in assay [8].

In the case of `COC(=O)CNS(=O)(=O)c1ccc2c(c1)Cc1cc(S(=O)(=O)NCC(=O)OC)ccc1-2`, the growth is 99.5% in assay [1]; 100% in assay [2]; 103% in assay [3]; 102% in assay [4]; 95.5% in assay [5]; 109% in assay [6]. The growth in assay [7] was 111%; in assay [8] it was 109%.

Turning to `CCC1CCc2nc3sc(C(=O)Nc4cccc(F)c4)c(N)c3cc2C1` (stereo not given), the growth in assay [1] was 89.9%; in assay [2] it was 88.1%; in assay [3] it was -12.6% (active); in assay [4] it was 40.6%; in assay [5], 12.6%; in assay [6], 60%. For the same molecule, the growth in assay [7] is 91.6%; in assay [8], 41.3%.

`CCOP(=O)(O)OP(=O)(O)OCC`: the growth in assay [1] is 92.5%; in assay [2] it was 102%; in assay [3] it was 110%; in assay [4] it was 103%; in assay [5], 94.1%; in assay [6], 106%. Besides, the results for the growth in assay [7] and in assay [8] were 104% and 103%, respectively.

For the molecule `Cc1cccc(C(=O)O)n1`, the growth was 106% in assay [1]; 109% in assay [2]; 95.8% in assay [3]; 103% in assay [4]; 104% in assay [5]; 99.2% in assay [6]. Also, the figures for the growth in assay [7] and in assay [8] were 98.7% and 110%, respectively.

For `COc1cc(-c2csc(NC(=O)Nc3cccc(C(F)(F)F)c3)n2)cc(OC)c1OC`, the growth in assay [1] was 7.61% (active); in assay [2], 43.8%; in assay [3], 57.1%; in assay [4], 74.3%; in assay [5], 35.5%; in assay [6] it was 46.9%. For the same molecule, the growth in assay [7] was 81.1%; in assay [8] it was 34.5%.

Regarding `CC(C)N=C1CCCC1C(=S)SSC(=S)C1CCCC1=NC(C)C` (stereo not given), the growth is 47% in assay [1]; 82.2% in assay [2]; 61.7% in assay [3]; 74.9% in assay [4]; 56.9% in assay [5]; 51.4% in assay [6]. Moreover, the results for the growth in assay [7] and in assay [8] were 116% and 101%, respectively.

As for `COc1ccc([C@@H]2[C@@H](Oc3ccccc3)C(=O)N2c2cc(OC)c(OC)c(OC)c2)cc1F`, the growth was 87.4% in assay [1]; 1.45% (active) in assay [2]; -27.5% (active) in assay [3]; 26.2% in assay [4]; 14.1% in assay [5]; 2.37% (active) in assay [6]. For the same molecule, the growth in assay [7] was 12.9%; in assay [8] it was 11.7%.

Regarding `COc1ccc2[nH]c(O)c(/C=c3/ccc4c(c3)N=C(c3ccc(C(F)(F)F)cc3)N=4)c2c1`, the growth was 57.4% in assay [1]; 81.2% in assay [2]; 76.5% in assay [3]; 86.4% in assay [4]; 45.1% in assay [5]; 56% in assay [6]. Besides, the values for the growth in assay [7] and in assay [8] were 97.7% and 75.1%, respectively.

Take `CC(C)c1[nH]ncc1-c1nc2ccc3[nH]ncc3c2c2c1CCCC2`: the growth in assay [1] was 46.8%; in assay [2], 27.4%; in assay [3], 53.8%; in assay [4] it was 15.9%; in assay [5] it was 20.4%; in assay [6], 12.2%. Besides, the growth in assay [7] was 53.5%; in assay [8], 17.4%.

`O=c1[nH]cnc2nc[nH]c12`: the growth is 111% in assay [1]; 105% in assay [2]; 93.5% in assay [3]; 105% in assay [4]; 95.4% in assay [5]; 98.1% in assay [6]. Also, the values for the growth in assay [7] and in assay [8] were 101% and 196%, respectively.

As to `Cc1ccc(N2C3c4ccccc4N(S(=O)(=O)c4ccc(C)cc4)C2c2ccccc2N3S(=O)(=O)c2ccc(C)cc2)cc1`, the growth in assay [1] is 93.2%; in assay [2], 115%; in assay [3] it was 99.9%; in assay [4] it was 96.6%; in assay [5], 88.5%; in assay [6] it was 121%. Also, the growth in assay [7] was 115%; in assay [8], 95.4%.

On to `O=[N+]([O-])c1cccc([I+]c2ccccc2)c1`, for which the growth in assay [1] is 50.1%; in assay [2] it was 63.3%; in assay [3], 72.7%; in assay [4], 40%; in assay [5], 37.6%; in assay [6], 47.7%. The growth in assay [7] is 67.2%; in assay [8], 60.5%.

As for `C=CCn1c(C)nc2cc(Nc3nc(N4CCCC4)nc4nc[nH]c34)ccc21`, the growth in assay [1] was 45%; in assay [2], -33.6% (active); in assay [3] it was 9.16% (active); in assay [4] it was 40.8%; in assay [5] it was 73.5%; in assay [6], -40.2% (active). In addition, the results for the growth in assay [7] and in assay [8] were 76.4% and 13.1%, respectively.

Take `COc1cccc(/C=N/N=C(N)N)c1`: the growth was 97.5% in assay [1]; 114% in assay [2]; 114% in assay [3]; 98% in assay [4]; 100% in assay [5]; 99.9% in assay [6]. Further, the growth in assay [7] is 107%; in assay [8], 96.4%.

With `COc1cc(C)c2c(=O)c3c(oc2c1)C(=O)c1c(O)c(OC)cc(O)c1C3=O`, the growth in assay [1] was 0.298% (active); in assay [2] it was 11.7%; in assay [3] it was 16.3%; in assay [4], 16.9%; in assay [5] it was 7.86% (active); in assay [6], 7.58% (active). The growth in assay [7] was 1.73% (active); in assay [8] it was 14.6%.

`CNC(=O)c1cc(Oc2ccc(NC(=O)c3[nH]c(SC)nc3-c3ccc(F)cc3)cc2)ccn1`: the growth in assay [1] is 37%; in assay [2], 85.3%; in assay [3], 21.2%; in assay [4] it was 90.3%; in assay [5], 66.4%; in assay [6], 62.9%. In addition, the growth in assay [7] was 96.9%; in assay [8] it was 19.4%.

`COc1ccc2cc(-c3nc(C)c(C(C)=O)c(-c4ccc(C)cc4)n3)ccc2c1`: the growth in assay [1] was 72.1%; in assay [2], 82.3%; in assay [3], 89.1%; in assay [4], 91.3%; in assay [5] it was 88.3%; in assay [6], 86.3%. Moreover, the results for the growth in assay [7] and in assay [8] were 109% and 91.7%, respectively.

Regarding `COc1ccc2[nH]c(C(=O)OCc3ccc4cccc(O)c4n3)cc2c1`, the growth in assay [1] is -53.9% (active); in assay [2], -79.3% (active); in assay [3], -86.2% (active); in assay [4], -72.8% (active); in assay [5] it was -39% (active); in assay [6] it was -77.7% (active). For the same molecule, the growth in assay [7] was -35.8% (active); in assay [8], 10.7%.

Consider `CN(C)c1ccc(C(c2ccccc2)c2ccc(N(C)C)cc2)cc1`, for which the growth in assay [1] was 86.7%; in assay [2], 101%; in assay [3] it was 97%; in assay [4] it was 93.4%; in assay [5], 90.3%; in assay [6], 80.6%. The growth was 95.7% in assay [7] and 91.5% in assay [8].

In the case of `CC1=C(C(=O)Nc2ccc(F)cc2)C(c2ccc(Cl)cc2)C2=C(CC(C)(C)CC2=O)N1` (stereo not given), the growth was 82.6% in assay [1]; 99.9% in assay [2]; 91.6% in assay [3]; 94.6% in assay [4]; 80.1% in assay [5]; 86.9% in assay [6]. Also, the growth is 99.6% in assay [7] and 92.6% in assay [8].

Take `CNC(=O)c1cc(Oc2ccc(NC(=O)c3nc(S(C)(=O)=O)n(C)c3-c3ccc(F)cc3)cc2)ccn1`: the growth is 61.5% in assay [1]; 80.6% in assay [2]; 79.4% in assay [3]; 72.1% in assay [4]; 79% in assay [5]; 64.2% in assay [6]. For the same molecule, the growth in assay [7] was 93.8%; in assay [8] it was 21.9%.

Take `Cc1cc(C)cc(CCCCCCCCCCCCCCCCCC(=O)O)c1`: the growth in assay [1] was 82.4%; in assay [2], 103%; in assay [3], 115%; in assay [4], 108%; in assay [5], 96.1%; in assay [6] it was 99.9%. Further, the growth in assay [7] is 102%; in assay [8] it was 106%.

With `CC(OC(=O)Nc1cccc(Cl)c1)C(=O)O` (stereo not given), the growth was 93.2% in assay [1]; 113% in assay [2]; 82.8% in assay [3]; 99.5% in assay [4]; 99.7% in assay [5]; 97.2% in assay [6]. The growth is 99.8% in assay [7] and 101% in assay [8].

As to `O=C(O)C1[S][Sb]([CH](C(=O)O)[CH](C(=O)O)[Sb]2[S]C(C(=O)O)C(C(=O)O)[S]2)[S]C1C(=O)O` (stereo not given), the growth in assay [1] is 86.8%; in assay [2], 63.8%; in assay [3], 116%; in assay [4] it was 103%; in assay [5], 67.9%; in assay [6], 100%. For the same molecule, the values for the growth in assay [7] and in assay [8] were 108% and 100%, respectively.
